Molecules are shown by their SMILES. Hit rate of the full screen: of about 66,000 compounds, about 960 (1.5%) showed an effect of 50% or more. What follows is part of a selection rich in strong results, with near analogues and random picks from the rest.

The record followed here is ChEMBL document CHEMBL3988442, “University of Dundee, Small-Polar-MMV Screening Library” (2021).

The test system of this assay is Trypanosoma brucei. The assay is described as follows: Trypanosoma brucei 72 hour study. The format is functional, organism-based. The arrangement: scale not given: in the data most compounds retested in dose-response had high values.

Consider `CCn1nc(C)cc1C(=O)N1C[C@@H]2C[C@@H](C)O[C@@H]2C1.O=C(O)C(F)(F)F`, for which the “Percent Effect” value (30.3 µM, […]) came out at 3.708%.
Still for that read-out and setting: as for `COCC1CN(C(=O)c2ccoc2)Cc2cnn(CC3CCOCC3)c21.O=C(O)C(F)(F)F` (stereo not drawn), the figure is -46.76%; as for `NC1C=C(C(F)(F)F)NC=C1c1ccccc1` (stereo not drawn), 8.109%.
On to `CC(C)CC(=O)N1C[C@@H]2CCN(c3cnccn3)C[C@@H]2C1.O=C(O)C(F)(F)F`, for which, where the note is “30.3 µM, […]”, the “Percent Effect” value is recorded as -10.22%.
For the compound `CC(C)(C)OC(=O)NCCNC(=O)c1ccc2cc[nH]c2c1`, the “Percent Effect” value (30 µM, 30.03 µM) came to 3.798%.
Same read-out and setting: as for `CC(C)(C)S(=O)(=O)CCNC(=O)c1ccc2ccccc2c1`, the figure is -8.633%.
Turning to `CC(C)(C)S(=O)(=O)CCNC(=O)c1ccc2cc[nH]c2c1`, the “Percent Effect” value (30 µM, 30.03 µM) is on record as 101.8%.
As to `CN1CCN(CCO)C(=O)C12CCN(Cc1ccsc1)CC2.O=C(O)C(F)(F)F.O=C(O)C(F)(F)F`, under “30.3 µM, […]”, the “Percent Effect” value is on record as -7.984%.
Regarding `CN(C(=O)[C@H]1CSCN1C(=O)OC(C)(C)C)C1CC1`, the “Percent Effect” value (30 µM, 30.03 µM) was -17.54%.
With `Cn1nc2c(cc1=O)CN(Cc1coc(-c3cccc(F)c3)n1)CC2`, the “Percent Effect” value (30.3 µM, […]) turned out to be 75.84%.
With `Cn1nc2c(cc1=O)CN(Cc1coc(-c3ccccc3)n1)CC2`, the “Percent Effect” value (30.3 µM, […]) was -6.992%.
Consider `Cn1nc2c(cc1=O)CN(Cc1coc(-c3ccc(F)cc3)n1)CC2`, for which the “Percent Effect” value (30.3 µM, […]) came to 21.89%.
With `CN1CCN(c2ccc(F)cc2NC(=O)NCc2ccon2)CC1`, the “Percent Effect” value (30.3 µM, […]) was -94.37%.
Consider `Cc1nccn1CC1CCN(C(=O)Cc2ccccc2)CC1`, for which the “Percent Effect” value (30 µM, 30.03 µM) is reported as -11.09%.
For `CC(C)N(C)Cc1cnc2n1CCN(Cc1ccsc1)C2.O=C(O)C(F)(F)F.O=C(O)C(F)(F)F`, the “Percent Effect” value (30.3 µM, […]) is -0.145%.
On the same count and under the same terms, as for `Cc1cc(-c2nccs2)nc(C2CCN(Cc3ccc(F)cc3)CC2)n1.Cl`, the figure is -1.786%.
`CC(C)(C)c1cc(NC(=O)CN2CCc3cncnc3C2)on1`: the “Percent Effect” value is 8.588% (30.3 µM, […]) and -38.22% (10 mM, 10 mM as filed; unlikely as a test dose).
Turning to `CC(C)c1cc(NC(=O)CN2CCc3cncnc3C2)on1`, for the setting “30 µM, 30.03 µM”, the “Percent Effect” value is reported as 51%.
In the case of `Cc1cc(NC(=O)CN2CCc3cncnc3C2)on1`, the “Percent Effect” value is 8.362% (30.3 µM, […]) and -44.64% (10 mM, 10 mM as filed; unlikely as a test dose).
`COC[C@@H]1CCC[C@@]12CN(Cc1ccco1)CCO2.O=C(O)C(F)(F)F`: the “Percent Effect” value (30 µM, 30.03 µM) is -1.793%.
Consider `CCn1cc(N2Cc3nc(N4CCCC4)ncc3C2=O)cn1`, for which the “Percent Effect” value (30.3 µM, […]) was -27.06%.
For the compound `CC(C)c1nccn1C(C)C(=O)N1CCN(c2ccccc2Cl)CC1` (stereo not drawn), where the note is “30 µM, 30.03 µM”, the “Percent Effect” value worked out at 16.25%.
`Cc1cc(N2CCN(C(=O)C(C)n3ccnc3C(C)C)CC2)cc(C)n1` (stereo not drawn): the “Percent Effect” value (30 µM, 30.03 µM) is listed as -26.06%.
For `Cc1cccnc1N1CCN(C(=O)C(C)n2ccnc2C(C)C)CC1` (stereo not drawn), the “Percent Effect” value (30 µM, 30.03 µM) is 78.55%.
On the same count and under the same terms, as for `CN(C)CC1CN(C(=O)CCc2ccccc2)Cc2nccn2C1.O=C(O)C(F)(F)F` (stereo not drawn), the figure is -27.78%.
`O=C1O[C@@H]2CN(CCc3ccccc3)C[C@@H]2N1CCCN1CCOCC1`: under “30 µM, 30.03 µM”, the “Percent Effect” value is listed as -26.55%.
The same measure, in the same setting: then `O=C1O[C@@H]2CN(Cc3ccccc3)C[C@@H]2N1CCCN1CCOCC1`, with 65.91%.
Still for that read-out and setting: as for `O=C1O[C@@H]2CN(Cc3ccncc3)C[C@@H]2N1CCCN1CCOCC1`, the figure is -21.02%.
Consider `CC(C)CC(=O)N1CC[C@@H]2[C@H](CC1)N(Cc1cccnc1)CCS2(=O)=O.O=C(O)C(F)(F)F.O=C(O)C(F)(F)F`, for which the “Percent Effect” value (30.3 µM, […]) is on record as -39.88%.
Still for that read-out and setting: as for `Cc1cccc(CN(Cc2ccccn2)Cc2ncc(C(C)(C)C)o2)c1`, the figure is 99.39%.
Still for that read-out and setting: as for `CCN(Cc1cccc(Cl)c1)Cc1ncc(C(C)(C)C)o1`, the figure is -76.17%; as for `Cc1cccc(CN(Cc2ccccn2)S(=O)(=O)N(C)C)c1`, 5.656%.
Take `CCN(CCSc1ccccc1)C(=O)c1cn([C@H]2CC[C@@H](N)CC2)nn1`: under “30.3 µM, […]”, the “Percent Effect” value was -71.42%.
The same measure, in the same setting: then `Cc1ccc(SCCCNC(=O)c2cn([C@H]3CC[C@@H](N)CC3)nn2)cc1`, with 59.21%.
For the compound `Cc1ccc(SCCN(C)C(=O)c2cn([C@H]3CC[C@@H](N)CC3)nn2)cc1`, the “Percent Effect” value (30.3 µM, […]) is on record as -119%.
`CN(C)C(=O)Cc1nc(CN2CCCCC2Cn2cccn2)cs1` (stereo not drawn): where the note is “30 µM, 30.03 µM”, the “Percent Effect” value was -14.9%.
For `CN(C)C(=O)Cc1nc(CN2CCCC2Cn2cccn2)cs1` (stereo not drawn), the “Percent Effect” value (30.3 µM, […]) is -75.86%.
On to `CC(C)c1nc(CN2CCCCC2)cs1`, for which the “Percent Effect” value (30 µM, 30.03 µM) is given as 11.44%.
Take `CCCc1nc(CN2CCCCC2Cn2cncn2)cs1` (stereo not drawn): the “Percent Effect” value is given as 101.4% (30.3 µM, […]) and -40.08% (10 mM, 10 mM as filed; unlikely as a test dose).
Turning to `CCCc1nc(CN2CCCC2Cn2cncn2)cs1` (stereo not drawn), the “Percent Effect” value (30 µM, 30.03 µM) stood at 2.721%.
Consider `CC(=O)Nc1nc(CN2CCCCC2Cn2cccn2)cs1` (stereo not drawn), for which, under “30 µM, 30.03 µM”, the “Percent Effect” value was determined as 16.1%.
On to `CN(C)C(=O)Cc1nc(CN2CCCCC2Cn2cncn2)cs1` (stereo not drawn), for which the “Percent Effect” value (30.3 µM, […]) is reported as -54.68%.
Take `CC(=O)Nc1nc(CN2CCCC2Cn2cccn2)cs1` (stereo not drawn): the “Percent Effect” value (30.3 µM, […]) is 98.13%.
Take `CC(C)c1nc(CN2CCCC2CN2CCCC2)cs1` (stereo not drawn): the “Percent Effect” value (30.3 µM, […]) amounted to 99.84%.
Take `CC(C)c1nc(CN2CCCCC2Cn2cncn2)cs1` (stereo not drawn): the “Percent Effect” value by setting is: (30.3 µM, […]) 7.247%; (10 mM, 10 mM as filed; unlikely as a test dose) -40.32%.
For `CCCc1nc(CN2CCCC2Cn2cccn2)cs1` (stereo not drawn), the “Percent Effect” value (30.3 µM, […]) was found to be 100.2%.
With `CC(=O)Nc1nc(CN2CCCC2Cn2cncn2)cs1` (stereo not drawn), the “Percent Effect” value (30 µM, 30.03 µM) amounted to 3.686%.
Consider `CN(C)Cc1nc(-n2cnc(C(=O)NCC3CC3)c2)n2ccccc12`, for which the “Percent Effect” value (30.3 µM, […]) was -8.964%.
For `CN1C(=O)CC(C(=O)O)C12CCN(c1ccc3ccccc3n1)CC2` (stereo not drawn), the “Percent Effect” value (30 µM, 30.03 µM) is -0.482%.
